# Tests used:
# Experiment in all cases: PBM binding z-score (relative to random genomic background probes); higher = stronger binding; sequences stand for … in GC…GCGATTGACAGCGTAGAATGAAGG
# [1] = test system: FXR:RXRa (NR concentration 270 nM, RXRa partner concentration 90 nM)
# Procedure, shortened: (§1)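 Binding z-scores were set against random background probes. The data came from custom Agilent 4×180K protein-binding microarrays carrying double-stranded probes with 34-nt variable regions, incubated 1 h with ligand-free nuclear receptor dimers. Partner-specific antibodies detected binding, and scanned fluorescence was regression-normalized.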
# [2] = test system: LXRa:RXRa (NR concentration 270 nM, RXRa partner concentration 90 nM)
# Procedure, shortened: as §1
# [3] = test system: LXRa homodimer (NR concentration 270 nM)
# Procedure, shortened: as §1
# [4] = test system: LXRb:RXRa (NR concentration 270 nM, RXRa partner concentration 90 nM)
# Procedure, shortened: as §1
# [5] = test system: LXRb homodimer (NR concentration 270 nM)
# Procedure, shortened: as §1
# [6] = test system: PPARa:RXRa (NR concentration 270 nM, RXRa partner concentration 90 nM)
# Procedure, shortened: as §1
# [7] = test system: PPARg:RXRa (NR concentration 180 nM, RXRa partner concentration 90 nM)
# Procedure, shortened: as §1
# [8] = test system: PPARg:RXRa 270nM:90nM, anti-RXR (NR concentration 270 nM, RXRa partner concentration 90 nM)
# Procedure, shortened: as §1
# [9] = test system: PPARg:RXRa 30nM:10nM, anti-RXR (NR concentration 30 nM, RXRa partner concentration 10 nM)
# Procedure, shortened: as §1
# [10] = test system: PPARg:RXRa 90nM:30nM, anti-RXR (NR concentration 90 nM, RXRa partner concentration 30 nM)
# Procedure, shortened: as §1
# [11] = test system: PPARg:RXRa DBDmut IVT, anti-RXR (DBD mutation: RXRa K156A/R161A, NR concentration 270 nM, RXRa partner concentration 90 nM)
# Procedure, shortened: as §1
# [12] = test system: PPARg:RXRa IVT, anti-PPARg (NR concentration 270 nM, RXRa partner concentration 90 nM)
# Procedure, shortened: as §1
# [13] = test system: PPARg DBDmut:RXRa IVT, anti-PPARg (DBD mutation: PPARg1 K132A/R137A, NR concentration 270 nM, RXRa partner concentration 90 nM)
# Procedure, shortened: as §1
# [14] = test system: PPARg DBDmut IVT, anti-PPARg (DBD mutation: PPARg1 K132A/R137A, NR concentration 270 nM)
# Procedure, shortened: as §1
# [15] = test system: PPARg homodimer (NR concentration 180 nM)
# Procedure, shortened: as §1
# [16] = test system: PXR:RXRa (NR concentration 270 nM, RXRa partner concentration 90 nM)
# Procedure, shortened: as §1
# [17] = test system: PXR homodimer (NR concentration 270 nM)
# Procedure, shortened: as §1
# [18] = test system: RARa:RXR (NR concentration 270 nM, RXRa partner concentration 90 nM)
# Procedure, shortened: as §1
# [19] = test system: RARa homodimer (NR concentration 270 nM)
# Procedure, shortened: as §1
# [20] = test system: RARb:RXRa (NR concentration 270 nM, RXRa partner concentration 90 nM)
# Procedure, shortened: as §1
sequence,measurement,setting,value
TACCCTAGGTCATGCGGGCCAGTATAGTGTCGGC,PBM binding z-score,[1],4.4
same,PBM binding z-score,[2],6.5
same,PBM binding z-score,[3],8.1
same,PBM binding z-score,[4],3.42
same,PBM binding z-score,[5],2.52
same,PBM binding z-score,[6],3.62
same,PBM binding z-score,[7],3.01
same,PBM binding z-score,[8],2.92
same,PBM binding z-score,[9],0.448
same,PBM binding z-score,[10],1.71
same,PBM binding z-score,[11],1.96
same,PBM binding z-score,[12],3.63
same,PBM binding z-score,[13],0.136
same,PBM binding z-score,[14],-0.0789
same,PBM binding z-score,[15],0.581
same,PBM binding z-score,[16],1.72
same,PBM binding z-score,[17],0.593
same,PBM binding z-score,[18],2.37
same,PBM binding z-score,[19],0.299
same,PBM binding z-score,[20],3.93
GGAACGAGGGCAACTTGATAGCAGAGTTTGATGG,PBM binding z-score,[1],0.815
same,PBM binding z-score,[2],0.375
same,PBM binding z-score,[3],-0.472
same,PBM binding z-score,[4],0.468
same,PBM binding z-score,[5],-0.203
same,PBM binding z-score,[6],1.53
same,PBM binding z-score,[7],1.63
same,PBM binding z-score,[8],1.28
same,PBM binding z-score,[9],-0.0805
same,PBM binding z-score,[10],0.883
same,PBM binding z-score,[11],4.45
same,PBM binding z-score,[12],3.29
same,PBM binding z-score,[13],0.236
same,PBM binding z-score,[14],0.0207
same,PBM binding z-score,[15],0.796
same,PBM binding z-score,[16],0.872
same,PBM binding z-score,[17],0.418
same,PBM binding z-score,[18],0.629
same,PBM binding z-score,[19],0.251
same,PBM binding z-score,[20],2.72
ATCTCTAGGTAAAGATAGTTCAGTGACTGCAAAT,PBM binding z-score,[1],0.289
same,PBM binding z-score,[2],4.19
same,PBM binding z-score,[3],0.906
same,PBM binding z-score,[4],0.867
same,PBM binding z-score,[5],0.656
same,PBM binding z-score,[6],0.677
same,PBM binding z-score,[7],0.174
same,PBM binding z-score,[8],0.437
same,PBM binding z-score,[9],0.221
same,PBM binding z-score,[10],0.0894
same,PBM binding z-score,[11],2.25
same,PBM binding z-score,[12],1.52
same,PBM binding z-score,[13],1.25
same,PBM binding z-score,[14],0.496
same,PBM binding z-score,[15],0.972
same,PBM binding z-score,[16],1.06
same,PBM binding z-score,[17],0.522
same,PBM binding z-score,[18],0.54
same,PBM binding z-score,[19],1.52
same,PBM binding z-score,[20],0.693
CCAGACAGGTGAGAAGGTTACTCAGCCTCGATTA,PBM binding z-score,[1],0.207
same,PBM binding z-score,[2],0.568
same,PBM binding z-score,[3],-0.0205
same,PBM binding z-score,[4],0.724
same,PBM binding z-score,[5],-0.277
same,PBM binding z-score,[6],1.54
same,PBM binding z-score,[7],0.536
same,PBM binding z-score,[8],0.872
same,PBM binding z-score,[9],0.0606
same,PBM binding z-score,[10],0.56
same,PBM binding z-score,[11],0.947
same,PBM binding z-score,[12],1.04
same,PBM binding z-score,[13],-0.652
same,PBM binding z-score,[14],-0.801
same,PBM binding z-score,[15],1.03
same,PBM binding z-score,[16],0.441
same,PBM binding z-score,[17],0.133
same,PBM binding z-score,[18],1.23
same,PBM binding z-score,[19],0.46
same,PBM binding z-score,[20],1.36
TAGCCTAGGTCATGGGCTAGTATACCACGCGAAC,PBM binding z-score,[1],4.37
same,PBM binding z-score,[2],3.22
same,PBM binding z-score,[3],-0.104
same,PBM binding z-score,[4],1.86
same,PBM binding z-score,[5],-0.806
same,PBM binding z-score,[6],4.16
same,PBM binding z-score,[7],3.61
same,PBM binding z-score,[8],3.3
same,PBM binding z-score,[9],0.951
same,PBM binding z-score,[10],2.07
same,PBM binding z-score,[11],1.15
same,PBM binding z-score,[12],3.37
same,PBM binding z-score,[13],0.577
same,PBM binding z-score,[14],-0.926
same,PBM binding z-score,[15],1.36
same,PBM binding z-score,[16],1.6
same,PBM binding z-score,[17],-0.606
same,PBM binding z-score,[18],2.74
same,PBM binding z-score,[19],-0.439
same,PBM binding z-score,[20],3.86
CTCGAAAGGTAGTGCTCAGGTGAGTATACCAAAC,PBM binding z-score,[1],-0.118
same,PBM binding z-score,[2],-0.487
same,PBM binding z-score,[3],-0.334
same,PBM binding z-score,[4],-0.319
same,PBM binding z-score,[5],-0.503
same,PBM binding z-score,[6],-0.373
same,PBM binding z-score,[7],-0.362
same,PBM binding z-score,[8],-0.344
same,PBM binding z-score,[9],-0.375
same,PBM binding z-score,[10],-0.618
same,PBM binding z-score,[11],-0.0569
same,PBM binding z-score,[12],-0.0512
same,PBM binding z-score,[13],-0.21
same,PBM binding z-score,[14],-0.517
same,PBM binding z-score,[15],-0.0331
same,PBM binding z-score,[16],-0.295
same,PBM binding z-score,[17],-0.0771
same,PBM binding z-score,[18],0.238
same,PBM binding z-score,[19],0.44
same,PBM binding z-score,[20],-0.123
AGAGACAGGTGATGAAGGTAACTCAGGCTATCAT,PBM binding z-score,[1],0.266
same,PBM binding z-score,[2],0.0997
same,PBM binding z-score,[3],0.0687
same,PBM binding z-score,[4],0.476
same,PBM binding z-score,[5],0.372
same,PBM binding z-score,[6],0.328
same,PBM binding z-score,[7],0.629
same,PBM binding z-score,[8],0.513
same,PBM binding z-score,[9],0.448
same,PBM binding z-score,[10],0.733
same,PBM binding z-score,[11],-0.111
same,PBM binding z-score,[12],0.416
same,PBM binding z-score,[13],0.748
same,PBM binding z-score,[14],0.187
same,PBM binding z-score,[15],0.847
same,PBM binding z-score,[16],0.283
same,PBM binding z-score,[17],0.671
same,PBM binding z-score,[18],0.263
same,PBM binding z-score,[19],1.15
same,PBM binding z-score,[20],0.706

# Source: the supplement of paper PMC6555819
